The whole screen tested about 1,800 compounds, of which about 410 (23%) were called active. No rule for the calls is given here. The list is a sample of the results. Entries with a potency or affinity are not part of this list.
Test: Vero cell cytotoxicity, cytotoxicity control for flavivirus capping enzyme inhibitors (AID 588742)
Details: Vero cells viability, cytotoxicity counter-screen; series mostly up to 40 µM

| SMILES | outcome |
| --- | --- |
| Cc1c(Cl)cccc1NC(CC(=O)c1ccccc1)C(=O)O (stereo not given) | inactive |
| O=C(CC(Nc1ccc(Cl)cc1Cl)C(=O)O)c1ccccc1 (stereo not given) | inactive |
| O=C(NNc1ccc(O)cc1)c1ccc(Br)cc1 | inactive |
| Cc1cccc(NC(=O)CSc2nnc(-c3ccco3)c(-c3ccco3)n2)c1C | inactive |
| Cc1ccc(O)c(NC2=C(Cl)C(=O)N(Cc3ccccc3)C2=O)c1 | inactive |
| O=C1/C(=C2\C(=O)N(Cc3ccc(F)cc3)c3ccccc32)SC(=S)N1CCS(=O)(=O)O | inactive |
| Cc1ccc(S(=O)(=O)N2[C@@H](c3cccc(Cl)c3)C(C(=O)O)=CC[C@H]2c2ccc(C(C)C)cc2)cc1 | inactive |
| O=C(CSc1nc(O)c(Cc2ccccc2)c(=O)[nH]1)Nc1nnc(SCc2ccccc2)s1 | inactive |
| Oc1cc(CNC2CCCCC2)c(O)cc1CNC1CCCCC1 | inactive |
| CC(C)C[C@H](N)c1nnc(SCC(=O)Nc2ccc(Br)cc2)o1 | inactive |
| Cc1ccc(S(=O)(=O)Cc2ccc(C(=O)N3CCC(C(N)=O)CC3)o2)cc1 | inactive |
| CC(C)c1cc2c(c(O)c1O)[C@@]13CCCC(C)(C)C1CC2OC3=O (stereo not given in full) | inactive |
| Cc1ccc(-c2csc(NS(=O)(=O)c3cccc(F)c3)n2)o1 | inactive |
| CCc1c(C)sc(NC(=O)OC)c1C(=O)N1CCCCC1 | inactive |
| O=C(O)c1ccccc1C(=O)c1ccc(Sc2ccc(Cl)cc2)c([N+](=O)[O-])c1 | inactive |
| Cc1sc(NC(=O)c2ccco2)c(C(c2ccncc2)N2CCOCC2)c1C (stereo not given) | inactive |
| CC1(C)CC(=O)C(C(c2ccco2)C2C(=O)CC(C)(C)CC2=O)C(=O)C1 | inactive |
| Cc1noc(NS(=O)(=O)c2ccc(NC(=O)c3ccccc3NS(=O)(=O)c3ccc(F)cc3)cc2)c1C | inactive |
| C/C(=N/Nc1ccc(C(=O)O)cc1)c1ccc(O)c(O)c1O | inactive |
| CCS(=O)(=O)c1nc(S(=O)(=O)c2ccc(C)cc2)c(N2CCOCC2)s1 | inactive |
| O=C(O)c1ccc(/C=N/Nc2ccc(S(=O)(=O)N3CCCC3)cc2[N+](=O)[O-])cc1 | inactive |
| O=C1ON=C(c2ccccc2)/C1=C/c1ccc(-c2ccccc2[N+](=O)[O-])o1 | inactive |

| SMILES | outcome |
| --- | --- |
| O=[N+]([O-])c1cc2c(cc1C=Nc1ccccc1)OCO2 | inactive |
| Cc1ccc2nsnc2c1S(=O)(=O)N(CCO)Cc1cc2cc3c(cc2[nH]c1=O)OCCO3 | inactive |
| COc1cccc(/C=C2/C(=O)NN(c3ccc(F)cc3)C2=O)c1 | inactive |
| CCC(C)NC(=O)Cc1ccc(-c2ccccc2)cc1 (stereo not given) | inactive |
| CC1=NN(c2nc(-c3ccc(Cl)cc3)cs2)C(=O)C1 | inactive |
| CCCC(=Nc1ccc(N)cc1)C1=C(O)C(C(=O)OC)C(C)(C)CC1=O (stereo not given) | inactive |
| O=C1C(O)=C(O)C(=O)c2ccccc21 | inactive |
| COC(=O)c1ccc(-c2ccc(C(c3c(C)[nH][nH]c3=O)c3c(C)[nH][nH]c3=O)o2)cc1 | inactive |
| O=C(Nc1cccc(Oc2ccc(C(=O)O)c(C(=O)O)c2)c1)c1ccc(-c2ccccc2)cc1 | inactive |
| CC1CCC(C(C)C)C2=C1C(C#N)(C#N)C(C#N)(C#N)C(c1ccccc1)N2 (stereo not given) | inactive |
| Cc1ccc(-c2nn(-c3ccccc3)cc2/C=C2\SC(=S)N(CC(=O)O)C2=O)cc1 | inactive |
| CC1(C)CC(=O)C(=Cc2cn(CCC#N)nc2-c2ccc(Cl)cc2)C(=O)C1 | inactive |
| O=C(Nc1ccc(Cl)cc1)C1c2cccc[n+]2CC(=O)N1Cc1ccc2c(c1)OCO2 (stereo not given) | inactive |
| CCOc1cc(Br)cc(C(c2c(C(=O)O)[nH]c3ccccc23)c2c(C(=O)O)[nH]c3ccccc23)c1O | inactive |
| Cc1nn(-c2ccccc2)c2c1C(c1cccs1)C(C#N)=C(N)O2 (stereo not given) | inactive |
| Cc1ccc(CCNC(=O)C2CCN(S(=O)(=O)N3CCCCC3)CC2)cc1 | inactive |
| O=[N+]([O-])c1ccccc1-c1ccc(C(=S)N2CCCC2)o1 | inactive |
| O=[N+]([O-])c1ccccc1-c1ccc(C(=S)N2CCCCC2)o1 | inactive |
| O=C1NN(c2ccccc2)C(=O)/C1=C/c1ccc(-c2ccc(Cl)c(C(=O)O)c2)o1 | inactive |
| O=C(O)c1ccc(Cn2cc(/C=C\[N+](=O)[O-])c3ccccc32)o1 | inactive |
| COc1cc(-c2cccs2)cc(=O)c2c(C)oc(C)c12 | inactive |
| CCOc1ccc(/C=C2\SC(=S)N(CCC(=O)Nc3ccccc3C(=O)O)C2=O)cc1 | inactive |

| SMILES | outcome |
| --- | --- |
| Cc1ccc(C(=O)c2coc3c2C(=O)C(=O)c2ccccc2-3)cc1 | inactive |
| Cc1oc(=O)c(NC(=O)c2ccccc2)cc1C(=O)c1ccccc1 | inactive |
| COc1ccc(C(=O)Nc2cc(C(=O)c3ccccc3)c(C)oc2=O)cc1 | inactive |
| O=C(COc1cccc2ccccc12)Nc1cc(Cl)ccc1C(=O)O | inactive |
| O=C1Nc2ccc(F)cc2C12Nc1ccccc1-c1nnc(SCc3ccccc3F)nc1O2 (stereo not given) | inactive |
| CC1=NOC(=O)/C1=C\c1ccc(-c2ccc(Br)cc2C(=O)O)o1 | inactive |
| CCOC(=O)c1c(-c2ccc(C)c(C)c2)csc1NC(=O)C1CC=CCC1C(=O)O (stereo not given) | inactive |
| COC(=O)COc1ccc(C2Nc3c(Cl)ccc(C(=O)O)c3C3C=CCC32)cc1 (stereo not given) | inactive |
| N#C/C(=C(/O)CSc1ccccc1C(=O)O)c1nc2ccccc2s1 | inactive |
| COc1ccc(CC(=O)NCc2ccc3c(c2)cc(C)n3C)cc1 | inactive |
| CC1=NN(c2nc(-c3ccc(F)cc3)cs2)C(=O)C1 | inactive |
| CCC(C(=O)O)N1C(=O)/C(=C/C(C)=C/c2ccccc2)SC1=S (stereo not given) | inactive |
| CC(=O)Nc1ccc2nc(N)sc2c1 | inactive |
| COc1ccc(NCC(=O)N/N=C2\CCc3ccccc32)cc1 | inactive |
| CCOC(=O)c1c(N)sc2c1CCS(=O)(=O)C2 | inactive |
| CCOC(=O)c1c(N)sc(=S)c2c1CCC2 | inactive |
| CCCCC1=CC2=C(c3ccco3)C(=O)C(C)(OC(=O)c3ccc(OC)cc3)C(=O)C2=CN1C1CC1 (stereo not given) | inactive |
| CC1=NOC(=O)/C1=C/c1ccc2c(c1)OCO2 | inactive |
| CC(=O)c1ccc(NC(=O)CSc2nnc(-c3ccco3)c(-c3ccco3)n2)cc1 | inactive |
| Nc1c(C(=O)O)sc2nc(-c3ccccc3)cc(-c3ccc(Cl)cc3)c12 | inactive |
| CCOC(=O)C1=C(O)/C(=C\c2ccc(CNC(=O)C(=O)Nc3ccccc3)o2)N=C1C | inactive |
